From the supplement of paper PMC8007513
Counter-ions that a name gives are not always drawn. ± gives the standard error. Screen size: about 1,300 compounds; about 75 (6%) showed an effect of 50% or more. The entries come from a sample that favours strong results as a whole.

System: Trichoderma virens ATCC 9645
Test: growth yield (OD600) relative to untreated control; higher = less growth inhibition
Details: compound concentration: 100 uM
Method in brief: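 Trichoderma virens ATCC 9645 spores from 7-day potato dextrose agar plates were suspended in potato dextrose broth at 15,000 spores ml^−1. Aliquots of 100 μl with library compounds at 100 μM final, with or without a co-applied biocide at 200 ng ml^−1, were grown in 96-well plates at 30 °C. OD600 was read at 40 h and 72 h on a BioTek EL800. Growth is expressed relative to the control without either agent, as means of duplicate screens.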

Row | SMILES | growth yield (40 h) | growth yield (72 h)
1 | C[C@H](Cc1cc2c(c(C(N)=O)c1)N(CCCO)CC2)NCCOc1ccccc1OCC(F)(F)F [Silodosin] | 105% | 100 ± 2.3%
2 | COc1cc(C(=O)NCc2ccc(OCCN(C)C)cc2)cc(OC)c1OC [Trimethobenzamide hydrochloride] | 103 ± 2.4% | 97.75 ± 0.21%
3 | CCOC(=O)C1=C(COCCN)NC(C)=C(C(=O)OC)C1c1ccccc1Cl (centres undefined) [Amlodipine] | 105 ± 12% | 113 ± 11%
4 | OC(CNCC(O)C1CCc2cc(F)ccc2O1)C1CCc2cc(F)ccc2O1 (centres undefined) [Nebivolol hydrochloride] | 95 ± 16% | 114 ± 14%
5 | Cc1cc2cc3c(C)cc(=O)oc3c(C)c2o1 [Trioxsalen] | 42.1 ± 0.48% | 73.7 ± 4.5%
6 | CC(C)NCC(O)c1cc(O)cc(O)c1 (centres undefined) [Metaproterenol sulfate, orciprenaline sulfate] | 99.1 ± 1.6% | 99.95 ± 0.1%
7 | CCCCC[C@H](O)/C=C/[C@H]1[C@H](O)CC(=O)[C@@H]1CCCCCCC(=O)O [Alprostadil] | 107 ± 8.4% | 101 ± 6.2%
8 | Nc1nc2c(ncn2COCCO)c(=O)[nH]1 [Acyclovir] | 103.7 ± 0.48% | 101 ± 1.7%
9 | Cc1cc(N)c2ccccc2[n+]1CCCCCCCCCC[n+]1c(C)cc(N)c2ccccc21 [Dequalinium dichloride] | 2.54 ± 1.6% | 2.2 ± 1.4%
10 | Clc1ccc(C(Cn2ccnc2)OCc2ccsc2Cl)c(Cl)c1 (stereo not drawn) [Tioconazole] | 2.22 ± 1.6% | 1.89 ± 0.84%
11 | COc1ccc(C(Cl)=C(c2ccc(OC)cc2)c2ccc(OC)cc2)cc1 [Chlorotrianisene] | 101 ± 2.7% | 96.7 ± 1.5%
12 | CN(C)[C@@H]1C(O)=C(C(N)=O)C(=O)[C@@]2(O)C(O)=C3C(=O)c4c(O)ccc(Cl)c4[C@@](C)(O)[C@H]3C[C@@H]12 [Chlortetracycline hydrochloride] | 90.54 ± 0.32% | 90.93 ± 0.32%
13 | CC(C)NC(=N)NC(=N)Nc1ccc(Cl)cc1 [Proguanil hydrochloride] | 110 ± 13% | 109 ± 9%
14 | CO[C@H]1C[C@H](O[C@H]2[C@H](C)[C@@H](O[C@@H]3O[C@H](C)C[C@H](N(C)C)[C@H]3OC(C)=O)[C@@H](C)C[C@@]3(CO3)C(=O)[C@H](C)[C@@H](OC(C)=O)[C@@H](C)[C@@H](C)OC(=O)[C@@H]2C)O[C@@H](C)[C@@H]1OC(C)=O [Troleandomycin] | 100.5 ± 0.79% | 98.4 ± 1.3%
15 | CN(C/C=C/C#CC(C)(C)C)Cc1cccc2ccccc12 [Terbinafine] | 2.7 ± 0.16% | 2.52%
16 | CC[C@@H]([C@H](C)O)n1ncn(-c2ccc(N3CCN(c4ccc(OC[C@@H]5CO[C@@](Cn6cncn6)(c6ccc(F)cc6F)C5)cc4)CC3)cc2)c1=O [Posaconazole] | 8.9 ± 8.9% | 5.77 ± 5.6%
17 | Cn1c(=O)c2c(ncn2CC(=O)O)n(C)c1=O [Acefylline] | 96.6 ± 1.9% | 95.12 ± 0.94%
18 | O=C(O)COC(=O)Cc1ccccc1Nc1c(Cl)cccc1Cl [Aceclofenac] | 94.2 ± 2.1% | 95.02 ± 0.42%
19 | COc1cc(N)c(Cl)cc1C(=O)NC1CCN(CCCOc2ccc(F)cc2)CC1OC (centres undefined) [Cisapride] | 108% | 109%
20 | Cc1ccc2c(c1)c1c3n2CCNC3CCC1 (centres undefined) [Pirlindole mesylate] | 101 ± 1.1% | 104 ± 2.5%
21 | CCCOc1ccc2[nH]c(NC(=O)OC)nc2c1 [Oxibendazol] | 16.4 ± 3.6% | 74.6 ± 3.5%

Row | SMILES | growth yield (40 h) | growth yield (72 h)
22 | COC(=O)C1=C(C)NC(C)=C(C(=O)OCCN(C)Cc2ccccc2)C1c1cccc([N+](=O)[O-])c1 (centres undefined) [Nicardipine hydrochloride] | 89.4 ± 5.2% | 114 ± 7.8%
23 | N=C(N)NCc1cccc(I)c1 [Iobenguane sulfate] | 105 ± 1.9% | 106 ± 1.1%
24 | CC(=O)N(CC(C)C(=O)O)c1c(I)cc(I)c(N)c1I (centres undefined) [Iocetamic acid] | 107 ± 1.6% | 104 ± 1.1%
25 | CC1CC(OC(=O)c2ccccc2O)CC(C)(C)C1 (centres undefined) [Homosalate] | 109 ± 3.2% | 105.8 ± 0.32%
26 | Nc1nc2c(ncn2COC(CO)CO)c(=O)[nH]1 [Ganciclovir] | 106 ± 4.3% | 103 ± 4%
27 | CCCCc1oc2ccc(NS(C)(=O)=O)cc2c1C(=O)c1ccc(OCCCN(CCCC)CCCC)cc1 [Dronedarone hydrochloride] | 6.19 ± 1.8% | 1.99 ± 0.52%
28 | CC=CC1=C(C(=O)O)N2C(=O)[C@@H](NC(=O)[C@H](N)c3ccc(O)cc3)[C@H]2SC1 [Cefprozil] | 100 ± 1.4% | 92.7 ± 3.1%
29 | O=C1NCCN1CCN1CCC(c2cn(-c3ccc(F)cc3)c3ccc(Cl)cc23)CC1 [Sertindole] | 34.5 ± 20% | 111 ± 2.4%
30 | CCCCc1ccc2[nH]c(NC(=O)OC)nc2c1 [Parbendazole] | 53.4 ± 1.9% | 95.9 ± 10%
31 | O=C(O)Cc1sc(-c2ccccc2)nc1-c1ccc(Cl)cc1 [Fentiazac] | 63.1 ± 4.3% | 88.8 ± 4.9%
32 | Oc1c(Cl)cc(Cl)c2cccnc12 [Chloroxine] | 1.27 ± 0.32% | 1.36 ± 0.32%
33 | O=c1[nH]c(=O)n([C@H]2C[C@H](O)[C@@H](CO)O2)cc1C(F)(F)F [Trifluridine] | 109.9 ± 0.95% | 106 ± 1.1%
34 | CCCCNc1c(C(=O)OCC)c(C)nc2c1cnn2CC [Tracazolate hydrochloride] | 38.1 ± 16% | 60.5 ± 13%
35 | NCCNCCNCCNCCN [Tetraethylenepentamine pentahydrochloride] | 103 ± 2.5% | 99.8 ± 2.9%
36 | CN1CCN(CCCN2c3ccccc3Sc3ccc(C(F)(F)F)cc32)CC1 [Trifluoperazine dihydrochloride] | 20 ± 0.95% | 63.35 ± 0.42%
37 | Cc1cccc(N(C)C(=S)Oc2ccc3ccccc3c2)c1 [Tolnaftate] | 0% | 0%
38 | CO[C@@]1(NC(=O)C(C(=O)O)c2ccc(O)cc2)C(=O)N2C(C(=O)O)=C(CSc3nnnn3C)CO[C@@H]21 (some centres undefined) [Moxalactam disodium salt] | 96.1 ± 0.16% | 92.71 ± 0.63%
39 | CC(C)(O/N=C(\C(=O)N[C@@H]1C(=O)N2C(C(=O)[O-])=C(C[n+]3ccccc3)CS[C@H]12)c1csc(N)n1)C(=O)O [Ceftazidime pentahydrate] | 102% | 102 ± 1.1%
40 | CN1CCN(CCCN2c3ccccc3Sc3ccc(S(=O)(=O)N(C)C)cc32)CC1 [Thioproperazine dimesylate] | 64.5 ± 11% | 90.7 ± 4.1%
41 | COc1ccc2cc([C@@H](C)C(=O)O)ccc2c1 [(R) -Naproxen sodium salt] | 84.5 ± 7% | 87.2 ± 6.4%
42 | COc1ccc(-c2ccc3cc(C(=O)O)ccc3c2)cc1C12CC3CC(CC(C3)C1)C2 [Adapalene] | 107 ± 1.9% | 106.6 ± 0.84%

Row | SMILES | growth yield (40 h) | growth yield (72 h)
43 | Oc1ccc(OCc2ccccc2)cc1 [Monobenzone] | 48.6 ± 0.64% | 53.3 ± 1.7%
44 | CC[N+](C)(CC)CCOC(=O)C1c2ccccc2Oc2ccccc21 [Methantheline bromide] | 110 ± 1.8% | 108 ± 1.3%
45 | O=C(O[C@@H]1C[C@@H]2C[C@H]3C[C@H](C1)N2CC3=O)c1c[nH]c2ccccc12 [Dolasetron mesilate] | 106 ± 3.3% | 104 ± 1.9%
46 | CCCCc1oc2ccccc2c1C(=O)c1cc(I)c(OCCN(CC)CC)c(I)c1 [Amiodarone hydrochloride] | 3.18% | 2.94%
47 | CN(C)CCOC(c1ccc(Cl)cc1)c1ccccn1 (stereo not drawn) [Carbinoxamine maleate salt] | 97.7 ± 4.3% | 97.8 ± 2.6%
48 | C=CCN1CCCC1CNC(=O)c1cc2nn[nH]c2cc1OC (centres undefined) [Alizapride hydrochloride] | 108 ± 4.3% | 109 ± 2.7%
49 | C#CCN(C)Cc1ccccc1 [Pargyline hydrochloride] | 105 ± 2.1% | 107 ± 2.9%
50 | CCCCOc1cc(C(=O)OCCN(CC)CC)ccc1N [Benoxinate hydrochloride] | 103 ± 3% | 103 ± 1.1%
51 | COc1c(O[C@@H]2O[C@H](CO)[C@@H](O)[C@H](O)[C@H]2O)cc2c(c1OC)-c1ccc(SC)c(=O)cc1[C@@H](NC(C)=O)CC2 [Thiocolchicoside] | 101 ± 1.4% | 103 ± 2.2%
52 | CN(c1nccc(=O)[nH]1)C1CCN(c2nc3ccccc3n2Cc2ccc(F)cc2)CC1 [Mizolastine] | 94.5 ± 2.4% | 96 ± 2.6%
53 | CN(CCOc1ccc(NS(C)(=O)=O)cc1)CCc1ccc(NS(C)(=O)=O)cc1 [Dofetilide] | 100 ± 5.9% | 98.7 ± 4.3%
54 | CC(C)CC(=O)N[C@H](C(=O)N[C@H](C(=O)N[C@@H](CC(C)C)[C@@H](O)CC(=O)N[C@@H](C)C(=O)N[C@@H](CC(C)C)[C@@H](O)CC(=O)O)C(C)C)C(C)C [Pepstatin A] | 106 ± 5.4% | 102 ± 7.8%
55 | N=C(N)NC(=O)Cc1c(Cl)cccc1Cl [Guanfacine hydrochloride] | 97.1 ± 1.4% | 101.3 ± 0.63%
56 | CN(C)CCOC1=Cc2ccccc2Sc2ccc(Cl)cc21 [Zotepine] | 89.7 ± 14% | 114 ± 11%
57 | CC(C)NC[C@@H](O)COc1ccc(CC(N)=O)cc1 [(R)-(+)-Atenolol] | 102 ± 4% | 97.8 ± 1.8%
58 | Nc1ncnc2c1ncn2C1OC(COP(=O)(O)O)C(O)C1O (stereo not drawn) [Adenosine 5'-monophosphate monohydrate] | 106 ± 1.3% | 107 ± 3.6%
59 | C#C[C@]1(O)CC[C@H]2[C@@H]3[C@H](C)CC4=C(CCC(=O)C4)[C@H]3CC[C@@]21C [Tibolone] | 88.31 ± 0.64% | 90.72 ± 0.1%
60 | CN(C)CCOC(=O)COc1ccc(Cl)cc1 [Meclofenoxate hydrochloride] | 95.1 ± 2.1% | 92.1 ± 3.6%
61 | Nc1cc(N2CCCCC2)nc(N)[n+]1[O-] [Minoxidil] | 104 ± 3.2% | 102 ± 1.3%
62 | O=C(O)C[C@H](O)C[C@H](O)/C=C/c1c(C2CC2)nc2ccccc2c1-c1ccc(F)cc1 [Pitavastatin calcium] | 4.13% | 2.94%
